According to PubChem BioAssay:
For some assays here: Entries with a potency or affinity are not part of this list. Active and inactive are the calls of the source. Unless noted, how the calls were made is not given here.

Tests used:
[1] = antimalarial activity against Dd2 strain (AID 2302;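 active means growth inhibition above 50% at the single 2 µM test dose, taken to imply half-maximal potency below 2 µM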;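 further: 0% = DMSO untreated growth and 100% = chloroquine plus artemisinin killed control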); details: P. falciparum Dd2 in RBCs, LDH growth readout, 72 h; at 2 µM; stronger effect = higher value
[2] = human hepatoma cell viability loss – ATP luminescence, cytotoxicity control for P. falciparum antimalarial project, primary screen (AID 2303;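 active means inhibition above 50%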;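 further: 0% = DMSO wells and 100% = digitonin-killed cells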); details: HepG2 viability, 24-48 h, at 10 µM, stronger effect = higher value
[3] = target: L-lactate dehydrogenase (Plasmodium falciparum (isolate CDC / Honduras)) (UniProt Q27743); test: PfLDH activity inhibition – cell lysate, 3D7 strain, counter-screen for P. falciparum growth inhibition project (AID 2304);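 further: 0% = vehicle and 100% = reference inhibitor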; details: P. falciparum 3D7 crude extract, LDH APAD/NBT absorbance; at 2 µM; stronger effect = higher value
L-lactate dehydrogenase (Plasmodium falciparum (isolate CDC / Honduras)), sequence (Q27743 whole entry, looked up): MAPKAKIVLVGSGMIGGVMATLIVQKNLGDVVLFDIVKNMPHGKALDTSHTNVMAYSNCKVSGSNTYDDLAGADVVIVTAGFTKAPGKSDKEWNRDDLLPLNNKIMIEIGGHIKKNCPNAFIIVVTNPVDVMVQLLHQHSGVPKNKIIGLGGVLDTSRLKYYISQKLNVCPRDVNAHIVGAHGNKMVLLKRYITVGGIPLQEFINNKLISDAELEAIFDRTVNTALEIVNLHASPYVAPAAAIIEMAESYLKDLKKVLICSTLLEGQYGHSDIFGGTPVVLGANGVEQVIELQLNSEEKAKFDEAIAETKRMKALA

[4] = inhibition of 3D7 malaria parasite growth – strain 3D7 (AID 2306);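 further: 0% = DMSO wells and 100% = chloroquine plus artemisinin control wells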; details: P. falciparum 3D7 erythrocytic growth, LDH absorbance, 72 h; at 2 µM; stronger effect = higher value
[5] = target: Calcium-dependent protein kinase 1 (Plasmodium falciparum (isolate 3D7)) (UniProt P62344); test: PfCDPK1 kinase inhibitors, biochemical, TCAMS library (AID 1159585; cut-off not given, nearly all actives have IC50 up to about 0.98 µM;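 further: inhibitors leave more ATP so luminescence rises with inhibition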); details: recombinant PfCDPK1, Kinase-Glo ATP depletion luminescence
Calcium-dependent protein kinase 1 (Plasmodium falciparum (isolate 3D7)), sequence (P62344 whole entry, looked up): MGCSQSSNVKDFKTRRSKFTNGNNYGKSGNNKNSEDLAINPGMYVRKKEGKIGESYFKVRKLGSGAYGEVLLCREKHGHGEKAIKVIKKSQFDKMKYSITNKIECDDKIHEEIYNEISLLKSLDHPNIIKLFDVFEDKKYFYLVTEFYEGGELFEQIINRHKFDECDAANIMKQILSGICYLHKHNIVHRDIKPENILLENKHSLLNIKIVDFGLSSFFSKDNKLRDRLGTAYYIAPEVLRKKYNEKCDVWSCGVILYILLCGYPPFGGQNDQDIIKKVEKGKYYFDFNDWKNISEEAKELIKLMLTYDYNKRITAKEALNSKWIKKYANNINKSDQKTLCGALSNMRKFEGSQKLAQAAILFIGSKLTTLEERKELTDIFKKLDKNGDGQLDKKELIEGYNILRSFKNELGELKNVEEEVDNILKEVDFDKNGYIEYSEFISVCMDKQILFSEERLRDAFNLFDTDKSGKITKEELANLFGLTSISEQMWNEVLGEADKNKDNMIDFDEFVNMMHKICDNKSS

[6] = target: Plasmodium falciparum protein kinase 6 (PK6, PF3D7_1337100) (UniProt Q8IDW1); test: PfPK6 kinase inhibitors, biochemical, TCAMS library (AID 1159586); details: recombinant PfPK6, Kinase-Glo ATP depletion luminescence
Plasmodium falciparum protein kinase 6 (PK6, PF3D7_1337100), sequence (Q8IDW1 1-305): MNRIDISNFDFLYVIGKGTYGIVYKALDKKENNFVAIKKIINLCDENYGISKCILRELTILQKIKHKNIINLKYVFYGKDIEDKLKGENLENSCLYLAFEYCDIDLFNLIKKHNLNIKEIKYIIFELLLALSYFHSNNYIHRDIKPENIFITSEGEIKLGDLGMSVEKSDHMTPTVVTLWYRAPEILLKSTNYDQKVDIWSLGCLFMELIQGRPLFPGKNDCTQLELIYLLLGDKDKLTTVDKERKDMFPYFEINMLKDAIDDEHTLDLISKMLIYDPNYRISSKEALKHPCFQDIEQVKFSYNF

[7] = target: Protein kinase 7 (PK7), Plasmodium falciparum 3D7 (PF3D7_0213400) (UniProt Q7YTF7); test: inhibition of Plasmodium PK7 catalytic activity – biochemical, TCAMS antimalarial set, Kinase-Glo luminescence (AID 1159587); details: recombinant PfPK7, Kinase-Glo ATP depletion luminescence
Protein kinase 7 (PK7), Plasmodium falciparum 3D7 (PF3D7_0213400), sequence (Q7YTF7 1-343): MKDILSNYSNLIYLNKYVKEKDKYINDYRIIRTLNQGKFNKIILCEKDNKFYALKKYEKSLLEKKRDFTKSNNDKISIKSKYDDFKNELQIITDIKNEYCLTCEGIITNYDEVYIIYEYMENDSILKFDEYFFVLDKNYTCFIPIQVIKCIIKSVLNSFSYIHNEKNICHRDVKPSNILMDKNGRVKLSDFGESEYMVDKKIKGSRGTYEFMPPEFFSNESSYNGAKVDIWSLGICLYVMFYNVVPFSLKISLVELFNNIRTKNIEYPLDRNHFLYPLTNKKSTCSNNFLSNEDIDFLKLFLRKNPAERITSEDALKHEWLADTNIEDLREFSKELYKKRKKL

[8] = target: Calcium-dependent protein kinase 4 (Plasmodium falciparum (isolate 3D7)) (UniProt Q8IBS5); test: PfCDPK4 kinase inhibitors, biochemical, TCAMS library (AID 1159588; cut-off not given, nearly all actives have IC50 up to about 0.91 µM); details: recombinant PfCDPK4, Kinase-Glo ATP depletion luminescence
Calcium-dependent protein kinase 4 (Plasmodium falciparum (isolate 3D7)), sequence (Q8IBS5 whole entry, looked up): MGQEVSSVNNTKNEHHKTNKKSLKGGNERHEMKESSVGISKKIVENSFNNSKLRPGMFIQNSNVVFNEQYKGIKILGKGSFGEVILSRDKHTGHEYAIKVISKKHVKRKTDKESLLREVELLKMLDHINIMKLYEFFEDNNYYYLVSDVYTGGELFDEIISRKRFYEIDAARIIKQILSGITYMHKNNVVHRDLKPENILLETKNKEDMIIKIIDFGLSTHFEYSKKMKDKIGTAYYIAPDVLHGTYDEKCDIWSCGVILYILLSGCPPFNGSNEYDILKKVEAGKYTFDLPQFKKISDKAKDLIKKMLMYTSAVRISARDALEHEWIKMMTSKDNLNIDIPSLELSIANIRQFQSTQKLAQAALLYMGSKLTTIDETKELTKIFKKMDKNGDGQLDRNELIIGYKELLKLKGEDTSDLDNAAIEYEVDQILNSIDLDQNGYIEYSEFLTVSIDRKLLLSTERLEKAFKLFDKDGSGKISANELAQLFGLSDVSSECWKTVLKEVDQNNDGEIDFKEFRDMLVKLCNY

O=C(Nc1ccccc1)N(Cc1ccc(-c2cccc(CNC3CCCC3)c2)cc1)C1CCN(Cc2ccccc2)CC1
active: growth inhibition [1] 67% | growth inhibition [4] 101%
inactive: inhibition [2] 43% | inhibition [3] 1% | outcome [5] | outcome [6] | outcome [7] | outcome [8]

COc1ccccc1N(C)CCNc1cc(C)nc(Nc2ccc(C)cc2)n1
active: growth inhibition [4] 93%
inactive: growth inhibition [1] 25% | inhibition [2] 9% | inhibition [3] 0% | outcome [5] | outcome [6] | outcome [7] | outcome [8]

COc1ccc(C[C@@H](N)C(=O)N[C@H]2[C@@H](O)[C@H](n3cnc4c(N(C)C)ncnc43)O[C@@H]2CO)cc1
active: growth inhibition [1] 100% | inhibition [2] 99% | growth inhibition [4] 101%
inactive: inhibition [3] 0% | outcome [5] | outcome [6] | outcome [7] | outcome [8]

Cc1cc(NC(=O)Nc2ccc(C(C)(C)C)cc2)c2ccccc2n1
active: growth inhibition [1] 57% | growth inhibition [4] 101%
inactive: inhibition [2] -3% | inhibition [3] 5% | outcome [5] | outcome [6] | outcome [7] | outcome [8]

CCCCOc1cc2c(cc1OCC)C(C=Cc1ccc(Cl)cc1Cl)=NCC2
inactive: inhibition [2] -2% | inhibition [3] -1% | outcome [5] | outcome [6] | outcome [7] | outcome [8]
active: growth inhibition [1] 95% | growth inhibition [4] 97%

O=C(Nc1ccc(-c2cccc(-c3nc4ccc(F)cc4[nH]3)c2)cc1)Nc1ccsc1
active: growth inhibition [1] 51% | growth inhibition [4] 101%
inactive: inhibition [2] 34% | inhibition [3] 5% | outcome [5] | outcome [6] | outcome [7] | outcome [8]

Cn1c(=O)c2nc(-c3ccc(Cl)cc3)nnc2n(CCCC#N)c1=O
inactive: inhibition [2] 6% | inhibition [3] 6% | outcome [5] | outcome [6] | outcome [7] | outcome [8]
active: growth inhibition [1] 98% | growth inhibition [4] 99%

CCOc1cc2c(cc1OCC)C(c1ccc(O)c(Cl)c1)NCC2 (stereo not given)
inactive: inhibition [2] 6% | inhibition [3] 4% | outcome [5] | outcome [6] | outcome [7] | outcome [8]
active: growth inhibition [1] 98% | growth inhibition [4] 98%

CC(C)NCc1ccc(-c2ccc(CN3CCCC(c4ccccc4)C3)cc2)c(C(=O)NC2Cc3ccccc3C2)c1 (stereo not given)
active: growth inhibition [1] 64% | growth inhibition [4] 96%
inactive: inhibition [2] 41% | inhibition [3] 3% | outcome [5] | outcome [6] | outcome [7] | outcome [8]

NC(N)=NC(=O)Nc1cc(Br)c(Cl)c(Br)c1
active: growth inhibition [1] 83% | growth inhibition [4] 101%
inactive: inhibition [2] 0% | inhibition [3] 4% | outcome [5] | outcome [6] | outcome [7] | outcome [8]

CN1CCC(N(Cc2ccc(N3CCN(Cc4c[nH]c5ccc(Cl)cc45)CC3)nc2)C2CC2)CC1
active: growth inhibition [1] 76% | inhibition [2] 96% | growth inhibition [4] 100%
inactive: inhibition [3] -2% | outcome [5] | outcome [6] | outcome [7] | outcome [8]

CC1CC1C(=O)NC1CCN(CC2(c3ccccc3)CCCCC2)CC1 (stereo not given)
inactive: inhibition [2] -1% | inhibition [3] 0% | outcome [5] | outcome [6] | outcome [7] | outcome [8]
active: growth inhibition [1] 95% | growth inhibition [4] 97%

CC1(C)N=C(N)N=C(N)N1OCCCc1cccc(C(F)(F)F)c1
inactive: inhibition [3] -3% | outcome [5] | outcome [6] | outcome [7] | outcome [8]
active: growth inhibition [1] 95% | inhibition [2] 62% | growth inhibition [4] 95%

N/C(=N\c1ncccn1)Nc1cccc(Cc2ccccc2)n1
inactive: growth inhibition [1] 34% | inhibition [3] -2% | outcome [5] | outcome [6] | outcome [7] | outcome [8]
active: inhibition [2] 51% | growth inhibition [4] 90%

CC(C)(C)C1CC(=O)C[C@@H]2C(=O)N(c3ccc(Br)cc3)C(=O)[C@H]12 (stereo not given in full)
inactive: growth inhibition [1] 7% | inhibition [2] -2% | inhibition [3] 1% | outcome [5] | outcome [6] | outcome [7] | outcome [8]
active: growth inhibition [4] 94%

Cc1cccc2[nH]c(-c3cccc(-c4cccc(CNCCN5CCNCC5)c4)c3)nc12
inactive: growth inhibition [1] 0% | inhibition [2] 11% | inhibition [3] 1% | outcome [5] | outcome [6] | outcome [7] | outcome [8]
active: growth inhibition [4] 90%

O=c1ccc2ccc(F)cc2n1CCN1CCC(NCc2ccc(-c3ccccn3)s2)CC1
inactive: growth inhibition [1] 30% | inhibition [2] -12% | inhibition [3] -1% | outcome [5] | outcome [6] | outcome [7] | outcome [8]
active: growth inhibition [4] 98%

Cc1cc(NCCC(=O)Nc2ccccc2)nc(NCCc2cccnc2)n1
active: growth inhibition [4] 84%
inactive: growth inhibition [1] 4% | inhibition [2] -1% | inhibition [3] -2% | outcome [5] | outcome [6] | outcome [7] | outcome [8]

COc1ccc2nc(-c3ccc(C(=O)NCCCN4CCN(c5cc(Cl)ccc5OC)CC4)cc3OC)[nH]c2c1
active: growth inhibition [4] 101%
inactive: growth inhibition [1] 24% | inhibition [2] -5% | inhibition [3] 1% | outcome [5] | outcome [6] | outcome [7] | outcome [8]

CN1CCN(c2ccnc3ccc(NC(=O)Cc4ccc5ccccc5c4)cc23)CC1
active: growth inhibition [1] 89% | growth inhibition [4] 100%
inactive: inhibition [2] 6% | inhibition [3] -2% | outcome [5] | outcome [6] | outcome [7] | outcome [8]

CCCCN(CCCC)CCNC(=O)c1cc(OC(F)(F)F)ccc1O
active: growth inhibition [1] 90% | growth inhibition [4] 93%
inactive: inhibition [2] 8% | inhibition [3] -8% | outcome [5] | outcome [6] | outcome [7] | outcome [8]

CCCOc1ccc(C=C(CC(=O)O)c2nc3ccccc3s2)cc1OCC
active: growth inhibition [1] 84% | growth inhibition [4] 89%
inactive: inhibition [2] 7% | inhibition [3] -1% | outcome [5] | outcome [6] | outcome [7] | outcome [8]

COc1ccc(NC(=O)Nc2cccc(-c3ccc(-c4nc5c(C)cccc5[nH]4)s3)c2)cc1
inactive: growth inhibition [1] 32% | inhibition [2] 23% | inhibition [3] 8% | outcome [5] | outcome [6] | outcome [7] | outcome [8]
active: growth inhibition [4] 101%

CN(C)CCNC(=O)c1csc(Nc2ccc(Cl)c(Cl)c2)n1
active: growth inhibition [1] 100% | growth inhibition [4] 100%
inactive: inhibition [2] 4% | inhibition [3] -3% | outcome [5] | outcome [6] | outcome [7] | outcome [8]

Cc1ccc2c(c1)c(-c1ccccc1)c(-c1ccccc1)n2CC(O)CN1CCN(CC=Cc2ccccc2)CC1 (stereo not given)
active: growth inhibition [1] 98% | growth inhibition [4] 98%
inactive: inhibition [2] 0% | inhibition [3] 6% | outcome [5] | outcome [6] | outcome [7] | outcome [8]

COc1nc2c(CCN3CC[C@H](NCc4cc(C#N)c5c(c4)CCO5)[C@H](O)C3)ccnc2cc1F
active: growth inhibition [1] 71% | growth inhibition [4] 99%
inactive: inhibition [2] 31% | inhibition [3] -9% | outcome [5] | outcome [6] | outcome [7] | outcome [8]

CCNc1cc(C(=O)N[C@@H](Cc2ccccc2)[C@H](O)CNC(C)(C)Cc2cccc(Cl)c2)cc(N2CCCCS2(=O)=O)c1
inactive: inhibition [2] 17% | inhibition [3] 3% | outcome [5] | outcome [6] | outcome [7] | outcome [8]
active: growth inhibition [1] 74% | growth inhibition [4] 97%

O=C(CSc1ccccn1)Nc1c(F)cccc1F
inactive: growth inhibition [1] -5% | inhibition [2] -2% | inhibition [3] 1% | outcome [5] | outcome [6] | outcome [7] | outcome [8]
active: growth inhibition [4] 88%

O=C(Nc1ccc([N+](=O)[O-])cc1)c1nn(-c2ccccc2)cc1N=Cc1cccc(O)c1
inactive: growth inhibition [1] 37% | inhibition [2] 10% | inhibition [3] -5% | outcome [5] | outcome [6] | outcome [7] | outcome [8]
active: growth inhibition [4] 98%

COc1cc2nc(NCCc3ccccc3)nc(NCc3cc(C)no3)c2cc1OC
inactive: inhibition [2] 5% | inhibition [3] -3% | outcome [5] | outcome [6] | outcome [7] | outcome [8]
active: growth inhibition [1] 100% | growth inhibition [4] 99%

CC(Oc1ccc(NC(=O)c2cccs2)cc1)C(=O)c1ccc(Cl)cc1 (stereo not given)
inactive: inhibition [2] -1% | inhibition [3] 1% | outcome [5] | outcome [6] | outcome [7] | outcome [8]
active: growth inhibition [1] 83% | growth inhibition [4] 92%

CCOc1cc(C(=O)NC2CCN(Cc3ccccc3)CC2)ccc1-c1nc2ccc(Cl)cc2[nH]1
active: growth inhibition [1] 84% | growth inhibition [4] 101%
inactive: inhibition [2] 10% | inhibition [3] -6% | outcome [5] | outcome [6] | outcome [7] | outcome [8]

COc1cccc(C(=O)NCCc2cccc(Cl)c2)c1Oc1ccccc1
active: growth inhibition [1] 90% | growth inhibition [4] 97%
inactive: inhibition [2] 28% | inhibition [3] -1% | outcome [5] | outcome [6] | outcome [7] | outcome [8]

O=C(Nc1ccc(Oc2ccccc2)cc1)N1CCC(CCN2CCC(c3c[nH]c4ccccc34)CC2)CC1
inactive: growth inhibition [1] 36% | inhibition [2] 42% | inhibition [3] 7% | outcome [5] | outcome [6] | outcome [7] | outcome [8]
active: growth inhibition [4] 100%

CCN(CC)CCCCCNc1c2ccc(Cl)cc2nc2ccc(OC)cc12
active: growth inhibition [1] 99% | inhibition [2] 96% | growth inhibition [4] 99%
inactive: inhibition [3] 4% | outcome [5] | outcome [6] | outcome [7] | outcome [8]

COc1cccc(CNC(=O)NC2CCN(c3ccnc(Nc4cc(OC)c(OC)c(OC)c4)n3)C2)c1 (stereo not given)
active: growth inhibition [1] 84% | growth inhibition [4] 93%
inactive: inhibition [2] 15% | inhibition [3] -6% | outcome [5] | outcome [6] | outcome [7] | outcome [8]

CN1CCN(CCCN(Cc2ccc(-c3ccc(CNCc4ccc5c(c4)OCO5)cc3)cc2)C(=O)CCC2CCCC2)CC1
active: growth inhibition [1] 85% | inhibition [2] 55% | growth inhibition [4] 99%
inactive: inhibition [3] 8% | outcome [5] | outcome [6] | outcome [7] | outcome [8]

Cc1cc(NC(=O)NCCN2CCC(NS(=O)(=O)c3ccccc3Cl)C2)c2ccccc2n1 (stereo not given)
inactive: growth inhibition [1] 43% | inhibition [2] 1% | inhibition [3] -5% | outcome [5] | outcome [6] | outcome [7] | outcome [8]
active: growth inhibition [4] 97%

COc1ccc2nccc([C@@H](O)CN3CCC(NCCOc4cccc(F)c4F)CC3)c2c1
inactive: inhibition [2] 9% | inhibition [3] 3% | outcome [5] | outcome [6] | outcome [7] | outcome [8]
active: growth inhibition [1] 85% | growth inhibition [4] 102%

Cc1cc(NN=Cc2ccccc2Cl)c2ccc(F)cc2n1
active: growth inhibition [1] 100% | growth inhibition [4] 101%
inactive: inhibition [2] 6% | inhibition [3] -4% | outcome [5] | outcome [6] | outcome [7] | outcome [8]
